# PMC5540273 (PLoS ONE, 2017)
# Where “and” joins values, the source holds several entries; their conditions need not be identical. Equal values may be shown once. Read-outs that look alike come from different tables or passages of the source.
# Tests used:
# MERTK = settings: concentration: 1 μM, replicates: in singlicate; n = 1
# MET = settings: concentration: 1 μM, replicates: in singlicate; n = 1
# MINK = system: T1, MINK; settings: concentration: 1 μM, replicates: in singlicate, n = 1
# T1 construct: gene MINK1
# MKK7 = settings: concentration: 1 μM, replicates: in singlicate, n = 1
# MKNK1 = settings: concentration: 1 μM, replicates: in singlicate; n = 1
# MKNK2 = settings: concentration: 1 μM, replicates: in singlicate, n = 1
# MLCK = system: T2, MLCK; settings: concentration: 1 μM, replicates: in singlicate; n = 1
# T2 construct: gene MYLK3
# MLK1 = system: T3, MLK1; settings: concentration: 1 μM, replicates: in singlicate; n = 1
# T3 construct: gene MAP3K9
# MLK2 = settings: concentration: 1 μM, replicates: in singlicate, n = 1
# MLK3 = settings: concentration: 1 μM, replicates: in singlicate, n = 1
# MRCKA = settings: concentration: 1 μM, replicates: in singlicate, n = 1
# MRCKB = system: T4, MRCKB; settings: concentration: 1 μM, replicates: in singlicate; n = 1
# T4 construct: gene CDC42BPB
# MST1R = settings: concentration: 1 μM, replicates: in singlicate, n = 1
# MST1 = system: T5, MST1; settings: concentration: 1 μM, replicates: in singlicate; n = 1
# T5 construct: gene STK4
# MST2 = system: T6, MST2; settings: concentration: 1 μM, replicates: in singlicate, n = 1
# T6 construct: gene STK3
# MST3 = system: T7, MST3; settings: concentration: 1 μM, replicates: in singlicate; n = 1
# T7 construct: gene STK24
# MST4 = settings: concentration: 1 μM, replicates: in singlicate; n = 1
# MTOR = settings: concentration: 1 μM, replicates: in singlicate, n = 1
# MUSK = settings: concentration: 1 μM, replicates: in singlicate; n = 1
# MYLK2 = settings: concentration: 1 μM, replicates: in singlicate; n = 1
# 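Further: KINOMEscan kinase panel screen.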
compound,measurement,setting,value
CC(=O)Nc1n[nH]c2ncc(-c3ccccc3)cc12 [SB-548492],%Inh,MERTK,37%
same,%Inh,MET,4%
same,%Inh,MINK,30%
same,%Inh,MKK7,2%
same,%Inh,MKNK1,0%
same,%Inh,MKNK2,62%
same,%Inh,MLCK,0%
same,%Inh,MLK1,8%
same,%Inh,MLK2,6%
same,%Inh,MLK3,3%
same,%Inh,MRCKA,0%
same,%Inh,MRCKB,10%
same,%Inh,MST1R,41%
same,%Inh,MST1,0%
same,%Inh,MST2,1%
same,%Inh,MST3,5%
same,%Inh,MST4,15%
same,%Inh,MTOR,6%
same,%Inh,MUSK,9%
same,%Inh,MYLK2,37%
COc1cc2ncnc(Nc3ccc(OCc4ccccc4Br)c(Cl)c3)c2cc1OC.Cl [GI261590],%Inh,MERTK,7%
same,%Inh,MET,0%
same,%Inh,MINK,0%
same,%Inh,MKK7,0%
same,%Inh,MKNK1,0%
same,%Inh,MKNK2,11%
same,%Inh,MLCK,0%
same,%Inh,MLK1,0%
same,%Inh,MLK2,11%
same,%Inh,MLK3,9%
same,%Inh,MRCKA,23%
same,%Inh,MRCKB,0%
same,%Inh,MST1R,48%
same,%Inh,MST1,10%
same,%Inh,MST2,0%
same,%Inh,MST3,0%
same,%Inh,MST4,0%
same,%Inh,MTOR,24%
same,%Inh,MUSK,12%
same,%Inh,MYLK2,0%
N#Cc1ccc(Oc2ccc(Nc3ncnc4cc[nH]c34)cc2Cl)cc1,%Inh,MERTK,0%
same,%Inh,MET,11%
same,%Inh,MINK,31%
same,%Inh,MKK7,0%
same,%Inh,MKNK1,0%
same,%Inh,MKNK2,20%
same,%Inh,MLCK,8%
same,%Inh,MLK1,0%
same,%Inh,MLK2,0%
same,%Inh,MLK3,0%
same,%Inh,MRCKA,12%
same,%Inh,MRCKB,32%
same,%Inh,MST1R,11%
same,%Inh,MST1,10%
same,%Inh,MST2,19%
same,%Inh,MST3,24%
same,%Inh,MST4,0%
same,%Inh,MTOR,13%
same,%Inh,MUSK,6%
same,%Inh,MYLK2,16%
COC(=O)c1c(-c2ccccc2)c2cc(Cl)ccc2c(=O)n1Cc1ccc(S(C)(=O)=O)cc1,%Inh,MERTK,8%
same,%Inh,MET,0%
same,%Inh,MINK,0%
same,%Inh,MKK7,0%
same,%Inh,MKNK1,0%
same,%Inh,MKNK2,0%
same,%Inh,MLCK,0%
same,%Inh,MLK1,0%
same,%Inh,MLK2,0%
same,%Inh,MLK3,4%
same,%Inh,MRCKA,0%
same,%Inh,MRCKB,0%
same,%Inh,MST1R,24%
same,%Inh,MST1,1%
same,%Inh,MST2,18%
same,%Inh,MST3,7%
same,%Inh,MST4,0%
same,%Inh,MTOR,0%
same,%Inh,MUSK,0%
same,%Inh,MYLK2,0%
O=C(CCO)NCCn1ccc2ncnc(Nc3ccc(Oc4cccc(C(F)(F)F)c4)c(Cl)c3)c21,%Inh,MERTK,0%
same,%Inh,MET,0%
same,%Inh,MINK,0%
same,%Inh,MKK7,0%
same,%Inh,MKNK1,0%
same,%Inh,MKNK2,12%
same,%Inh,MLCK,0%
same,%Inh,MLK1,0%
same,%Inh,MLK2,0%
same,%Inh,MLK3,0%
same,%Inh,MRCKA,0%
same,%Inh,MRCKB,2%
same,%Inh,MST1R,0%
same,%Inh,MST1,0%
same,%Inh,MST2,0%
same,%Inh,MST3,0%
same,%Inh,MST4,0%
same,%Inh,MTOR,31%
same,%Inh,MUSK,0%
same,%Inh,MYLK2,0%
CC(C)(C)c1ccc(-n2cnc3c(N)ncnc32)cc1 [SKF-97263],%Inh,MERTK,41%
same,%Inh,MET,0%
same,%Inh,MINK,14%
same,%Inh,MKK7,6%
same,%Inh,MKNK1,0%
same,%Inh,MKNK2,29%
same,%Inh,MLCK,4%
same,%Inh,MLK1,2%
same,%Inh,MLK2,61%
same,%Inh,MLK3,0%
same,%Inh,MRCKA,0%
same,%Inh,MRCKB,3%
same,%Inh,MST1R,17%
same,%Inh,MST1,13%
same,%Inh,MST2,18%
same,%Inh,MST3,0%
same,%Inh,MST4,0%
same,%Inh,MTOR,15%
same,%Inh,MUSK,0%
same,%Inh,MYLK2,0%
Nc1nccc2scc(-c3ccc4c(c3)CCN4C(=O)Cc3cc(F)ccc3F)c12 [GSK2587663],%Inh,MERTK,0%
same,%Inh,MET,0%
same,%Inh,MINK,18%
same,%Inh,MKK7,0%
same,%Inh,MKNK1,0%
same,%Inh,MKNK2,4%
same,%Inh,MLCK,4%
same,%Inh,MLK1,0%
same,%Inh,MLK2,0%
same,%Inh,MLK3,15%
same,%Inh,MRCKA,15%
same,%Inh,MRCKB,0%
same,%Inh,MST1R,35%
same,%Inh,MST1,8%
same,%Inh,MST2,3%
same,%Inh,MST3,15%
same,%Inh,MST4,0%
same,%Inh,MTOR,4%
same,%Inh,MUSK,10%
same,%Inh,MYLK2,0%
FC(F)(F)c1cc(Nc2nccc(-c3c(-c4ccc(Cl)cc4)nn4ncccc34)n2)ccc1Cl [GW829351],%Inh,MERTK,11%
same,%Inh,MET,0%
same,%Inh,MINK,0%
same,%Inh,MKK7,0%
same,%Inh,MKNK1,0%
same,%Inh,MKNK2,0%
same,%Inh,MLCK,10%
same,%Inh,MLK1,0%
same,%Inh,MLK2,4%
same,%Inh,MLK3,0%
same,%Inh,MRCKA,0%
same,%Inh,MRCKB,9%
same,%Inh,MST1R,0%
same,%Inh,MST1,0%
same,%Inh,MST2,3%
same,%Inh,MST3,0%
same,%Inh,MST4,0%
same,%Inh,MTOR,0%
same,%Inh,MUSK,0%
same,%Inh,MYLK2,0%
Nc1nc(-c2cccnc2)c(-c2ccnc3ccccc23)s1 [GW684083],%Inh,MERTK,0%
same,%Inh,MET,0%
same,%Inh,MINK,51%
same,%Inh,MKK7,0%
same,%Inh,MKNK1,1%
same,%Inh,MKNK2,0%
same,%Inh,MLCK,30%
same,%Inh,MLK1,0%
same,%Inh,MLK2,0%
same,%Inh,MLK3,7%
same,%Inh,MRCKA,0%
same,%Inh,MRCKB,0%
same,%Inh,MST1R,18%
same,%Inh,MST1,4%
same,%Inh,MST2,10%
same,%Inh,MST3,10%
same,%Inh,MST4,0%
same,%Inh,MTOR,27%
same,%Inh,MUSK,11%
same,%Inh,MYLK2,0%
Clc1ccc(-c2cc(-c3c[nH]nc3-c3ccccn3)ccn2)cc1 [GW681251],%Inh,MERTK,27%
same,%Inh,MET,0%
same,%Inh,MINK,78%
same,%Inh,MKK7,30%
same,%Inh,MKNK1,0%
same,%Inh,MKNK2,3%
same,%Inh,MLCK,0%
same,%Inh,MLK1,0%
same,%Inh,MLK2,0%
same,%Inh,MLK3,0%
same,%Inh,MRCKA,0%
same,%Inh,MRCKB,1%
same,%Inh,MST1R,0%
same,%Inh,MST1,0%
same,%Inh,MST2,0%
same,%Inh,MST3,0%
same,%Inh,MST4,0%
same,%Inh,MTOR,20%
same,%Inh,MUSK,12%
same,%Inh,MYLK2,0%
COc1ccc(-c2nc3n(c2-c2ccncc2)CCC3)cc1 [SKF-104493],%Inh,MERTK,0%
same,%Inh,MET,0%
same,%Inh,MINK; 1 µM,5% and 19%
same,%Inh,MKK7; 1 µM,14% and 19%
same,%Inh,MKNK1,0%
same,%Inh,MKNK2; 1 µM,19% and 0%
same,%Inh,MLCK,0%
same,%Inh,MLK1,0%
same,%Inh,MLK2; 1 µM,0% and 4%
same,%Inh,MLK3; 1 µM,9% and 24%
same,%Inh,MRCKA; 1 µM,0% and 2%
same,%Inh,MRCKB,0%
same,%Inh,MST1R; 1 µM,19% and 14%
same,%Inh,MST1,0%
same,%Inh,MST2; 1 µM,4% and 16%
same,%Inh,MST3,0%
same,%Inh,MST4,0%
same,%Inh,MTOR; 1 µM,0% and 11%
same,%Inh,MUSK,3%
same,%Inh,MYLK2,0%
